This passage reports growth results from PubChem BioAssay (NCI).

This is part of a sample that, as a whole, favours compounds with a hit. Of some 83,000 tested, about 20% had one in any assay.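 Cells were grown in 96-well plates and exposed to the test compound at a single concentration for 48 hours; results are reported as percent growth, with values below 10 considered active.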 Unmarked numbers belong to inactive results. Active and inactive are the calls of the source.

Common to all, as to assay: NCI-60 one-dose screen, 48 h (100 = growth as untreated, 0 = no growth, -100 = all killed)
What all share (settings): 10 µM unless noted

The subject of test [1] is NCI-H23 lung.
The test system of test [2] is NCI-H226 lung.
For test [3], the system named is NCI-H322M lung.
In test [4] the test system is HOP-62 NSCLC.
Test [5] deals with NCI-H460 lung.
The subject of test [6] is HOP-92 NSCLC.
Test [7] deals with NCI-H522 lung.
Test [8] deals with A549/ATCC NSCLC.
Test [9] concerns 786-0 renal.
The subject of test [10] is COLO 205 colon.
Test [11] has as its system DU-145 prostate.
Test [12] concerns K-562 leukemia.
Test [13] concerns MALME-3M melanoma.
For test [14], the system named is MDA-MB-231 breast.
Test [15] concerns RXF 393 renal.
Test [16] has as its system SF-268 CNS.
Test [17] concerns SF-539 CNS.
In test [18] the test system is UACC-257 melanoma.
Test [19] concerns M14 melanoma.
For test [20], the system named is SF-295 CNS.

On to `COc1cc(C2Nc3ccccc3S2)cc(CN2CCOCC2)c1O` (stereo not drawn), for which the growth in [1] was 78.8%; in test [2], 92.3%; in [3] it was 116%; in test [4], 86.1%; in test [5], 52.7%; in test [6], 103%. Also, the growth was -2.67% (active) in test [7]; 73.6% in test [8]; 104% in test [9]; 89.6% in [10]; 101% in [11]; 46.9% in [12]. Moreover, the growth in test [13] is 66.7%; in [14] it was 63.6%; in test [15], 78.5%; in test [16] it was 91.1%; in test [17] it was 82.3%; in [18] it was 78.2%. The growth in test [19] was 55.5%.
Turning to `CCCCCCCCCCCCCC(=S)NCCCC[C@H](NC(=O)OCc1ccccc1)C(=O)Nc1ccccc1`, the growth in [1] is 37.2%; in test [2], 60.8%; in [3] it was 95.2%; in [4], 58.4%; in test [5], 45.5%; in [6], 19.8%. Also, the growth in [7] was 27.6%; in test [8], 49.3%; in [9] it was 48.8%; in test [10] it was 55.6%; in [11], 52.4%; in test [12], 17.1%. Further, the growth in test [13] is 83.6%; in test [14], 17.5%; in test [15] it was 69.1%; in test [16], 43.3%; in test [17], 75.3%; in [18], 69.1%. In [19], the growth was 37.3%.
As for `CCc1ccc(-c2ccc(NC3CCCCCC3)nn2)cc1S(N)(=O)=O`, the growth in test [1] is 106%; in test [2], 104%; in test [3] it was 110%; in test [4], 120%; in test [5], 104%; in test [6], 94.2%. The growth is 87.7% in test [7]; 98.2% in test [8]; 103% in [9]; 115% in [10]; 114% in [11]; 112% in test [12]. The growth in test [13] was 104%; in [14], 109%; in test [15], 115%; in test [16], 117%; in test [17] it was 98.9%; in test [18] it was 100%. The growth in test [19] is 104%.
Consider `CC(C)(C)c1ccc(Cn2c(-c3nonc3N)nc3ccccc32)cc1`, for which the growth in [1] is 70.7%; in test [2], 83.4%; in test [3], 83%; in test [4] it was 82.1%; in [5], 86%; in [6], 64.3%. In addition, the growth was 49.3% in [7]; 68.4% in [8]; 80.4% in test [9]; 67.2% in test [10]; 83.3% in test [11]; 19.1% in [12]. For the same compound, the growth was 82.3% in [13]; 81.8% in [14]; 77.8% in test [15]; 75.6% in test [16]; 71.5% in test [20]; 89.7% in [17]. In addition, the growth in test [18] is 76.8%; in test [19] it was 66.9%.
On to `CN1CCN(Cc2ccc(NC(=O)c3cncc(C#Cc4ncc5ccccn45)c3)cc2C(F)(F)F)CC1`, for which the growth in test [1] is 9.22% (active); in test [2], -8.28% (active); in test [3] it was 33.3%; in [4], 16.4%; in test [5] it was 5.79% (active); in test [6], -1.18% (active). For the same compound, the growth in test [7] was 18.4%; in test [8], 7.74% (active); in [9] it was 3.06% (active); in [10], -26.5% (active); in [11], -4.29% (active); in test [12] it was 3.35% (active). The growth in test [13] was -21.4% (active); in [14] it was 15.4%; in [15], -10.1% (active); in test [16], 15.4%; in test [17], -79.6% (active); in test [18] it was 7.63% (active). Also, the growth in test [19] is 5.5% (active).
As to `Oc1c(-c2cc(C(F)(F)F)[nH]n2)cc(Cl)c(OCc2ccc(Cl)cc2)c1-c1ccc(Cl)c(C(F)(F)F)c1`, the growth in test [1] was 6% (active); in test [2], -13.2% (active); in test [3], 8.73% (active); in [4], -20.9% (active); in [5], 7.68% (active); in test [6], -12.1% (active). The growth in test [7] is -2.6% (active); in [8], 11.6%; in [9], -21.4% (active); in test [10] it was -38.8% (active); in test [11], 10.2%; in [12], 5.9% (active). Also, the growth in test [13] was -30.5% (active); in [14], -5.89% (active); in [15], -24.7% (active); in test [16] it was -5.51% (active); in test [17], -11.6% (active); in test [18] it was -2.82% (active). For the same compound, the growth in [19] is -21% (active).
On to `CC1=C(C(=O)Nc2ccc(F)cc2)C(c2ccc(Cl)cc2)C2=C(CC(C)(C)CC2=O)N1` (stereo not drawn), for which the growth is 86% in test [1]; 84.1% in test [2]; 102% in test [3]; 97.2% in test [4]; 96.4% in [5]; 62% in test [6]. Further, the growth was 82.4% in test [7]; 78.3% in test [8]; 88.3% in test [9]; 97% in [10]; 105% in test [11]; 74% in test [12]. Further, the growth was 160% in test [13]; 82% in [14]; 96.4% in [15]; 86.3% in [16]; 94% in test [17]; 95.3% in [18]. The growth in [19] was 98.5%.
For the compound `O=C(Nc1ccc(OS(=O)(=O)c2ccc(F)cc2)cc1)C12CC3CC(CC(C3)C1)C2`, the growth in test [1] is 74.9%; in [2], 87.6%; in test [3] it was 92.4%; in test [4], 54.1%; in test [5], 63.6%; in test [6], 48.1%. The growth is 66% in [7]; 56.2% in test [8]; 59.3% in [9]; 54.3% in test [10]; 87.1% in test [11]; 27.5% in test [12]. Moreover, the growth in test [13] is 99.7%; in test [14], 59.2%; in [15], 58.6%; in test [16] it was 78.4%; in [17], 61%; in test [18] it was 65.3%. Moreover, the growth in test [19] is 58.8%.
